Compound activity deposited in PubChem by National Center for Advancing Translational Sciences (NCATS).
Compounds with a hit are over-represented: about 3% of the library has one in this group of screens.
Sm TGR inh: S. mansoni TGR enzyme inhibition; Potency, µM (highest dose often 114 µM), actives largely listed as inhibitors; Q962Y6; actives 3% (n = 360,000); purified TGR, DTNB reduction, TNB absorbance 405 nm; AID 485364; active means well fitted inhibition curve with a large enough effect; inconclusive means small, poorly fitted or top-dose-only effect; inactive means no such curve, though single readings can be large or run the other way; further: nearly all actives have a fitted effect of over 60% in size
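TGR 20 nM + NADPH 100 uM (dispensed conc.), cpd preinc 15 min RT; start with NADPH (500 uM addition) then DTNB (15 mM addition). Kinetic TNB absorbance, 405 nm filter. Four-parameter Hill fit across titration.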
SARS PLP yeast: inhibitors of SARS-CoV papain-like protease in yeast; S. cerevisiae expressing SARS-CoV PLpro, growth rescue; Potency, µM (series often up to 32.9 µM), actives largely listed as activators; actives 0.19% (n = 330,000); calls by dose curve; further: nearly all actives have a fitted effect of over 55% in size
Of the large screens only hits and unclear results are named; the others gave an inactive call.

CCN(CC)/C(Sc1ccccc1)=C(\C(Cl)=C(Cl)Cl)[N+](=O)[O-]	Sm TGR inh 22.4µM
On1c2c(c3c4nonc4ccc31)CCCC2	Sm TGR inh inconclusive
CCOc1ccc(NC(=O)c2cc3c(n(-c4ccc(OC)cc4)c2=O)CC(C)(C)CC3=O)cc1	none (no result: SARS PLP yeast)
O=C(CS(=O)(=O)c1cccc2nsnc12)Nc1ccc(F)cc1	none (no result: SARS PLP yeast)
COc1ccccc1C(=O)Nc1ccc2c(c1)CC1(C(=O)N(C)C(=O)N(C)C1=O)C1CCCN21 (stereo not drawn)	Sm TGR inh 35µM
CN(Cc1cnccn1)C(=O)CC1C(=O)NCCN1CC(c1ccccc1)c1ccccc1 (stereo not drawn)	Sm TGR inh 44.7µM
O=C(NC1CCCCC1)C(c1cccnc1)N(C(=O)CCl)c1cccc(Cl)c1 (stereo not drawn)	Sm TGR inh 4µM
CCOC(=O)c1cc(-c2ccc(OC)cc2)n(CCC(=O)NCc2ccc(OC)cc2)c1C	none (no result: SARS PLP yeast)
COc1ccccc1CNc1ncnc2c1c(-c1ccccc1)cn2-c1cccc(C)c1	none (no result: SARS PLP yeast)
COc1ccc(S(=O)(=O)N2CCCCCC2)cc1NC(=O)CN1C(=O)NC(C)(c2ccccc2)C1=O (stereo not drawn)	Sm TGR inh 35.5µM
CCOc1ccc(N(CC(=O)Nc2ccc(OC)cc2)S(=O)(=O)c2ccc(Cl)cc2)cc1	none (no result: SARS PLP yeast)
COCCOC(=O)C1=C(C)NC(=O)NC1c1ccc(-c2ccc(F)cc2)o1 (stereo not drawn)	Sm TGR inh 10µM
O=C(NC(=S)NCc1ccccc1)c1ccccc1F	Sm TGR inh inconclusive
CC(C)(C)c1cc(C(=O)N/N=C/c2ccc(F)cc2)n(-c2ccccc2)n1	none
O=C1c2cccc3c([N+](=O)[O-])ccc(c23)C(=O)N1O	none
CCC(CC)C(=O)Nc1nnc(SCc2cc(=O)n3cccc(C)c3n2)s1	none (no result: SARS PLP yeast)
COc1ccc(NC2=CC(c3ccc(OC)c(OC)c3)N(c3ccc(OC)cc3)C2=O)cc1 (stereo not drawn)	SARS PLP yeast inconclusive
O=C(Nc1ccc(F)cc1)c1ccc(-n2cnc3cccnc32)cc1	none (no result: SARS PLP yeast)
Cc1cc([N+](=O)[O-])c2c(c1C)C1C=CCC1C(c1ccccn1)N2 (stereo not drawn)	Sm TGR inh 22µM
CC1(OC(=O)CCc2ccccc2)C(=O)C=C2C=C(c3ccc(C#N)cc3)N(Cc3ccco3)C=C2C1=O (stereo not drawn)	Sm TGR inh 35µM
Cn1c(SCc2ccccc2)nnc1C1CCCNC1 (stereo not drawn)	Sm TGR inh 44.7µM
Cn1c(N)c(C(=O)COC(=O)c2cc(C(F)(F)F)nc3ccccc23)c(=O)n(Cc2ccccc2)c1=O	none
CCOC(=O)Cn1c(=O)n(-c2ccccc2OC)c2nc(-c3ccccc3)nc(C(N)=O)c21	none (no result: SARS PLP yeast)
CCN(Cc1ccccc1)C(=O)Cn1ncc2c(=O)oc3ccc(C)cc3c21	none (no result: SARS PLP yeast)
CCN(CC)c1ccc2cc(-c3nc(-c4ccccc4)no3)c(=O)oc2c1	none (no result: SARS PLP yeast)
CCOc1ccc(CN(C(=O)c2ccco2)C2CCS(=O)(=O)C2)cc1 (stereo not drawn)	none
O=C(/C=C/c1ccccc1Cl)NNC(=O)c1ccncc1	none
Cc1ccc(CCNC(=O)Cn2cccc2)cc1	Sm TGR inh 50µM
CCc1ccccc1Nc1nn2c(=O)c3ccc(C(=O)NCCC4=CCCCC4)cc3nc2s1	none (no result: SARS PLP yeast)
CCOC(=O)c1c(C)oc2c1c(C(c1cccnc1)N1CCCCC1)c(O)c1ccccc12 (stereo not drawn)	Sm TGR inh 0.708µM
COc1cc(CN(C)CC2CCCN(CCc3cccc(C(F)(F)F)c3)C2)ccc1O (stereo not drawn)	Sm TGR inh 28.2µM
Cc1cc(Nc2c(C)n(C)n(-c3ccccc3)c2=O)n2c(nc3ccccc32)c1C#N	Sm TGR inh 22µM
NCC(c1ccccc1)c1c[nH]c2ccccc12 (stereo not drawn)	none
COc1cccc(C2CC(=O)N(c3ccc(F)cc3)C3=C2C(=O)OC3)c1OC (stereo not drawn)	none (no result: SARS PLP yeast)
COCCN1CCn2c(nc3cc(NC(=O)Cn4nc(C)c5ccccc5c4=O)ccc32)C1	Sm TGR inh 25µM
Cc1ccc(/C=N/n2c(-c3cccnc3)n[nH]c2=S)o1	Sm TGR inh 28µM
N#Cc1ccccc1N1CCN(C(=O)c2ccc(NC(=O)c3ccc(Br)o3)cc2)CC1	Sm TGR inh 28µM
COc1ccc(C(=O)COC(=O)CCS(=O)(=O)c2ccc(C)cc2)c(OC)c1	none
COC(CN(C)C(C(=O)NC1CCCCC1)c1ccccc1)OC (stereo not drawn)	Sm TGR inh inconclusive
CCOc1ccc(-c2cn3c(n2)sc2cc(C(=O)NCCCN(CC)CC)ccc23)cc1	none (no result: SARS PLP yeast)
CC1(OC(=O)CCc2ccccc2)C(=O)C=C2C=C(c3ccc(C#N)cc3)N(Cc3ccccc3)C=C2C1=O (stereo not drawn)	Sm TGR inh inconclusive
O=C(C(Cc1ccccc1)N1C(=O)C2C3C=CC(C3)C2C1=O)N1CCCCCC1 (stereo not drawn)	Sm TGR inh 79.4µM (no result: SARS PLP yeast)
CCOc1cccc(C(=O)Nc2cc(C)c(O)c(-c3nc4ncccc4o3)c2)c1	none (no result: SARS PLP yeast)
CC(C)(C)n1nnnc1C(c1ccccc1)N1CCc2ccccc2C1 (stereo not drawn)	Sm TGR inh 35.5µM
Cc1ccc(CCNC(=O)C(CC(C)C)NS(=O)(=O)c2ccc3c(c2)oc(=O)n3C)cc1 (stereo not drawn)	none (no result: SARS PLP yeast)
CCOc1cc(/C=C2\N=C(C)OC2=O)cc(Br)c1OCCc1ccccc1	none
COc1ccc(-c2coc3c2c(C)cc2oc(=O)c(CC(=O)O)c(C)c23)cc1	none (no result: SARS PLP yeast)
COCCCn1cnc2c(c1=O)c1nc3ccccc3nc1n2-c1ccc(C)cc1	none
CC(=O)c1ccc2c(c1)C1C=CCC1C(c1cc3c(cc1Br)OCO3)N2 (stereo not drawn)	none
Cc1cccc(C(=O)Nc2ccc3c(c2)CC2(C(=O)N(C)C(=O)N(C)C2=O)C2CCCN32)c1 (stereo not drawn)	Sm TGR inh inconclusive
CN(Cc1cccc2cnccc12)C(=O)CCc1nnc(CCc2ccccc2)o1	none
Cc1onc(-c2ccccc2Cl)c1C(=O)Oc1cc(F)cc(F)c1	none (no result: SARS PLP yeast)
CN(Cc1ccon1)C(=O)CC1C(=O)NCCN1Cc1ccc(F)c(F)c1 (stereo not drawn)	Sm TGR inh inconclusive
Cc1ccc(NC(=O)N2CCN(c3cc(-c4noc(C)n4)ccc3C)CC2)c(F)c1	none (no result: SARS PLP yeast)
CCOc1ccc(C(C)=O)cc1COC(=O)CCc1cc(OC)c(OC)c(OC)c1	none
O=c1[nH]c2ccc(Br)cc2c(-c2ccccc2)c1N1CCOCC1	SARS PLP yeast inconclusive
COc1cc(CN2CCNC(=O)C2CC(=O)N(C)Cc2cccnc2)cc(OC)c1 (stereo not drawn)	none
O=C(NC(=S)NC(=O)c1ccccc1F)c1ccccc1F	Sm TGR inh 2.8µM
O=C(c1nc2ccc(Cl)cn2c1CN1CCC[C@H]1CO)N1CCCCCCC1	Sm TGR inh 44.7µM, SARS PLP yeast inconclusive
CCCN1C(=O)/C(=C/c2ccc3c(c2)OCO3)NC1=S	none
COC(=O)C1CCN(S(=O)(=O)c2ccc(N3CCCCS3(=O)=O)cc2)CC1	none (no result: SARS PLP yeast)
CSc1cccc(NC(=O)c2cc3c(COC(C)=O)cnc(C)c3oc2=O)c1	none (no result: SARS PLP yeast)
O=C(/C=C/c1c(F)cccc1Cl)c1ccc(O)cc1	Sm TGR inh 40µM
COc1ccc(N2C(=O)/C(=C/c3ccc(OC)c(OC)c3)C(=O)NC2=S)cc1	Sm TGR inh 10µM
COc1ccc(N2C(=O)CC(NCCNc3ccc([N+](=O)[O-])cn3)C2=O)cc1 (stereo not drawn)	Sm TGR inh 14µM
O=[N+]([O-])CC(c1ccc(F)cc1)c1c[nH]c2ccccc12 (stereo not drawn)	none
